# Target: WDR59
# Assay: pooled miR-30 sensor sort-seq; sequence = guide strand
# Details: shRNA
row,Sequence,sensor-assay potency score (higher = more potent)
1,TTAGCTTTCATGGTGGATGTGA,0.497
2,TTCAGCTCGCTTCTCTCTCAGA,-0.891
3,TTACTTTTCCATCGTCTTGATT,-0.978
4,TTCACCAGCATCTTGACACGAT,0.208

# Target: WDR74
# Assay: as above
# Details: shRNA
row,Sequence,sensor-assay potency score (higher = more potent)
1,TATCTTCAAAGCATTCTCTTTC,-0.0108
2,TGACAAGCTTCTGTGATCCTGG,0.195
3,TGTCTCTGTGTCTTCTAGGGGC,-0.152
4,TTCTTCTTTCTCCGTCTCGTTT,-0.81
5,TTCAAGATCCCAGTCTCGGTGC,-0.0333
6,ATATCTTCAAAGCATTCTCTTT,-1.27
7,TAGTGAGTACTCTCCATAGGTG,-0.709
8,TATCCTCAAGACTCTGTCCAAG,-0.997
9,TTCACCGTCCTGTCCGCGCAGC,-1.09
10,TTGAGACTTGAGATAAACCTTA,0.692
11,TTTCGCTGAAGATTTACCCCTT,0.223
12,TGGATCATAAACACGGACCTGG,0.064

# Target: WDR7
# Assay: as above
# Details: shRNA
row,Sequence,sensor-assay potency score (higher = more potent)
1,TAACACAGTGCATAGCAGCTAA,-0.462
2,ATATTTGGAACACACAACCAAA,-1.51
3,TTGTCCGTCGTGACATCCTGTT,-0.875
4,TAAGTGAATCAACAGCAGCAGG,-1.52
5,TATTGCTTGAACCATCAGGGAG,-0.959
6,TTTAGAATCTCAACTGCTGTTA,0.0218
7,TTAGGTTTGTCTTTATTGCTTG,0.201
8,TAGCTGACCATGTAGAACCTGC,0.024
9,TTAGACAAACAAGTGATTGATG,-0.425
10,TTTGTCCGTCGTGACATCCTGT,-0.661
11,TGTCTTTATTGCTTGAACCATC,-1.06
12,TTAATTTGCAGTTCTACTGAAA,-0.417

# Target: WDR96
# Assay: as above
# Details: shRNA
row,Sequence,sensor-assay potency score (higher = more potent)
1,TTTTTGAGTAGTTTCTTGCAGT,-0.3
2,TTTCTCTAGAGCTTAATTCTTC,-0.586
3,TCATCTTGCACAACAAGCGTTC,-0.652
4,TTACACAAAATGATACTCGATT,-0.176
5,TTGCCTTTCAATTTGGTCCTTC,0.277
6,TAATCTTTCAACTTCAGTCTGT,0.842
7,TAGATTTCCGAACAGCTTCTGA,-0.901
8,TACATCTTTACTTTCCATCATG,-0.972
9,TAAGTTGTCATAGTGCTCCTTG,0.702
10,TTGCTGATCATAAACGACGTGC,0.0797
11,TACACAAGCACAATCCTCCAGC,-0.19

# Reference: the OligoGym collection
